Source: ChEMBL document CHEMBL3988442, “University of Dundee, Small-Polar-MMV Screening Library” (2021)
In all, about 48,000 compounds went through this assay and about 13,000 (27%) showed an effect of 50% or more. The list shows a part of the results.

system: Wolbachia pipientis; assay: Anti-Wolbachia Cell-Based Screen; format: functional; design: scale not given: in the data most compounds retested in dose-response had high values; conditions: 5 µM

| Structure (SMILES) | Percent Effect |
| --- | --- |
| CCNC(=O)c1ccc2c(c1)nc1n2CCN(C(C)C)C1 | 109.5% |
| c1ccc2sc(CN3CCOC(Cn4cncn4)C3)nc2c1 (stereo not given) | -2.125% |
| Cn1ncc2c(=O)[nH]c(N3CCCC3c3cccc(Cl)c3)nc21 (stereo not given) | -9.423% |
| Cc1ccc(Oc2ncccc2C(=O)N(C)CCCN(C)C)cc1 | 116.5% |
| COCCCN(C)S(=O)(=O)c1ccc(C(F)(F)F)cc1C#N | 0.354% |
| COC(=O)C(NC(=O)c1cc(C)ccc1C)c1cccnc1 (stereo not given) | -6.12% |
| O=C(CNC(=O)Nc1c(F)cc(F)cc1-c1ccccc1)NC1CC1 | 131.5% |
| CC[C@H](C)[C@H](NC(=O)c1ccccc1-n1cnnn1)C(=O)OC | 39.09% |
| Cc1cc(C)n(CC2CCCCN2CC(=O)Nc2cccnc2)n1 (stereo not given) | -5.388% |
| O=C(O)C(F)(F)F.O=C(c1ccc(F)cc1)N1C[C@@H]2OCCN(c3ncccn3)[C@@H]2C1 | -10.32% |
| CCS(=O)(=O)N1CCCC2(CCCN2C(=O)c2cn(C)cn2)C1 (stereo not given) | 0.7731% |
| CC(C)(C)NC(=O)c1cnc2n1CCCC2 | -4.757% |
| CS(=O)(=O)N[C@@H]1CCN(Cc2cccnc2)[C@H]1Cc1ccccc1.O=C(O)C(F)(F)F.O=C(O)C(F)(F)F | 1.711% |
| Cc1c(C(=O)N2CCC(c3nc(C)n4ccsc34)CC2)cnn1C | 112.4% |
| O=C(NCc1cc(O)ncn1)C1CCOc2ccccc2C1 (stereo not given) | 8.885% |
| Cn1cccc1C(=O)N1C[C@H](OCC2CCOCC2)[C@H]2COC[C@H]21 | -0.3996% |
| O=C(CC1CC1)N1Cc2nccn2CC(CN2CCCC2)C1 (stereo not given) | -4.92% |
| Cc1ccc(CN2CCN(c3ncnc4[nH]cnc34)CC2CCO)cc1 (stereo not given) | -6.275% |
| O=C(Nc1ccccc1)c1ccc(NCc2nccs2)nn1 | 3.378% |
| CC(C)CC1SCC(=O)Nc2c1cnn2C(C)C (stereo not given) | 1.479% |
| Cc1cc(C)n2ncc(CN3CCC(n4cc(CCO)nn4)CC3)c2n1 | 4.389% |
| CCn1ccnc1CNC1CC(=O)N(CCc2cccc(Cl)c2)C1 (stereo not given) | 120.9% |
| CC(C)CN(Cc1ccc(-n2cncn2)cc1)Cc1ccccn1 | 111.5% |
| CO[C@H]1CN(Cc2ccccc2F)C[C@@]12CCCO2 | 78.59% |
| Cc1cnn(CCNCc2csc(C)n2)c1 | 11.83% |
| CN1CCN(C(=O)c2n[nH]c3c2CCN(Cc2nccs2)C3)CC1 | -5.603% |
| Cc1nc(CN2CCCC(NCCOc3ccccc3)C2)no1 (stereo not given) | -9.342% |

| Structure (SMILES) | Percent Effect |
| --- | --- |
| CN1CCOC(C(=O)N2CCC3(CCCC3)CC2)C1 (stereo not given) | -33.61% |
| CC(C)N(C)[C@@H]1CCN(Cc2ccco2)[C@H]1Cc1ccccc1 | 2.864% |
| O=C([C@H]1CCCO1)N1CCc2ncnc(NC3CC3)c2CC1 | 1.456% |
| Cc1nc(C2CCCN(C(=O)c3scnc3C)C2)no1 (stereo not given) | -0.5479% |
| COc1ccc2c(c1)CCCN2C(=O)c1cccc(N(C)C)c1 | -8.665% |
| Cc1cnc(C(=O)N2CCC(COCc3ccccc3)C2)cn1 (stereo not given) | 0.6759% |
| CCN1CCCC(NC(=O)c2ccc(C)[nH]c2=O)C1 (stereo not given) | 104.5% |
| Cc1noc(C)c1CN1CCN(C(=O)Cn2cncn2)CC1 | -5.281% |
| CC(C)(C)OC(=O)N1CCCN(c2nnc(C3CC3)s2)CC1 | 1.365% |
| COC(=O)NCC(=O)N1CCCC1c1nc(-c2ccccc2F)c[nH]1 (stereo not given) | 0.1259% |
| COCCOC[C@]1(CNCc2ccc(F)cc2)C[C@@H](O)[C@@H](O)C1.Cl | 9.118% |
| COc1ccccc1OCC(=O)NCC(O)(c1ccccc1)C1CC1 (stereo not given) | -11.16% |
| CC(C)c1nc(C2CCCN(C(=O)c3ccc4[nH]nnc4c3)C2)no1 (stereo not given) | 134.9% |
| O=C1NC2(CCN(C(=O)c3ccc(Cl)cc3)CC2)CC1c1ccccc1 (stereo not given) | 7.391% |
| CCC(C)(NCC(=O)NC(=O)NC)c1nc(C)cs1 (stereo not given) | -8.328% |
| Cc1cccnc1[C@H](C)NC(=O)Cc1cc2c(cc1Cl)OCCO2 | 3.322% |
| c1cnc(NCCCOC2CCOCC2)nc1 | 1.156% |
| Cc1cc(C)n(CC(=O)Nc2cc(-c3ccncc3)[nH]n2)n1 | 0.2765% |
| O=C(NCC1CCSCC1)N(CCCO)C1CCc2ccccc21 (stereo not given) | 6.335% |
| O=C(CS(=O)(=O)C1CCCC1)NC(c1ccc(F)cc1)C1CC1 (stereo not given) | 106.7% |
| Cc1cccnc1NC(=O)CSc1ccc2c(c1)OCCO2 | -1.464% |
| CN(C)CCN1CC(C(=O)NCc2cccc(-n3cccn3)c2)CC1=O (stereo not given) | 7.096% |
| CNC(=O)C1Cn2ccnc2C2(CCN(Cc3csc(C)n3)CC2)O1 (stereo not given) | 2.029% |
| CC(C)c1nc(C2CCCN(C(=O)CCCn3ccnc3)C2)no1 (stereo not given) | 94.72% |
| CS(=O)(=O)N1CCCCCC1C1CCN(c2ncccn2)CC1 (stereo not given) | -4.856% |
| Cc1nn(C)c2nc(N3CCCCC3c3nccs3)sc12 (stereo not given) | 111.2% |
| Cc1nc(CN2CCN(C(=O)c3c(C)noc3C)CC2)cs1 | -5.34% |

| Structure (SMILES) | Percent Effect |
| --- | --- |
| CCn1ccc(C(=O)N(C)Cc2cnn(-c3cccc(OC)c3)c2)n1 | -12.09% |
| CC(=O)NCCC1CCN(c2nc(C(C)(C)C)nc3c2cnn3C)CC1 | -2.953% |
| CO[C@H]1CCN(C(=O)c2ccc3oc(C)cc3c2)C[C@@]12CCCO2 | 93.08% |
| COc1cccc(-c2cc(NCCN(C)C)nc3[nH]ccc23)n1 | -69.14% |
| CCC(=O)NC(c1ccc(C)cc1)c1cccc(S(C)(=O)=O)c1 (stereo not given) | 96.25% |
| Cc1ccc(C2CSCCN2C(=O)C2=CCCC2)o1 (stereo not given) | -12.79% |
| O=C(O)C(F)(F)F.O=C(O)C(F)(F)F.O=C(c1cnccn1)N1CCCC2(CCN(Cc3cccnc3)C2)C1 (stereo not given) | -9.392% |
| Cl.Cn1nc(C2CCCN(Cc3ccccc3)C2)c2nccnc21 (stereo not given) | 128.3% |
| CCN1CC2(CC1=O)CN(C(C)=O)CCN(C(=O)c1ccco1)C2 (stereo not given) | 6.232% |
| O=C(O)C(F)(F)F.O=C(c1cnccn1)N1CCCC2(CCN(Cc3ccsc3)C2)C1 (stereo not given) | 100.1% |
| CCN(CC1CCCO1)C(=O)Nc1cccc(Cl)c1OC (stereo not given) | 103.8% |
| Cc1ccc(C)c(NS(=O)(=O)c2cc3c(c(C(=O)O)c2)OCCO3)c1 | 110.3% |
| CN(C)C1CC2(CCN(C(=O)NC3CC3)CC2)c2ccccc21.O=C(O)C(F)(F)F (stereo not given) | -41.61% |
| O=C(C1CCC1)N1CCC2(CCN(Cc3cccc(F)c3)CC2)CC1.O=C(O)C(F)(F)F | 18.44% |
| COc1ccc(OC)c(-n2cnnc2CCN)c1 | 12.28% |
| CC(C)(C)C(=O)N1CC[C@H]2NC(=O)N(c3ccc(F)cc3)C(=O)[C@H]21 | -4.362% |
| COCCOC(=O)N1CC2=CC(C)(C)COc3ccc(OC)c(c32)C1 | 110% |
| Cc1cc(C(=O)N2CCC(c3nccn3Cc3ccncc3)CC2)no1 | -16.29% |
| COc1cc(C(=O)NCCc2ccc(OC)c(OC)c2)on1 | -10.92% |
| O=C(NCc1ccccc1CN1CCC(O)CC1)Nc1ccccc1 | 6.714% |
| O=C(O)c1cccc(CC2CCN(c3cnccn3)CC2)c1 | -21.8% |
| O=C([C@H]1C[C@@H]2CN(c3ncc(F)cn3)C[C@H]1O2)N1CCCC1 | 104.9% |
| COc1ccc2c(ccn2CC(=O)N2CCCC2c2cnn(C)c2)c1 (stereo not given) | 0.9225% |
| O=C1NC(C(=O)NCc2cccnc2Oc2ccccc2F)CO1 (stereo not given) | 117.3% |
| COC(=O)CCC(=O)N1CCC2(CN(Cc3ccc(Cl)cc3)C2)C1 | 100.4% |
| CCCc1cc(C(=O)N(C)Cc2cnc3ccccc3n2)n(C)n1 | -19.21% |
| Cc1ccc(O)c(CN2CCc3nc(-c4cccnc4)nc(O)c3C2)c1 | 101.6% |

| Structure (SMILES) | Percent Effect |
| --- | --- |
| CCC(C)N(C)S(=O)(=O)c1ccc(CCNC(C)=O)s1 (stereo not given) | 12.12% |
| CN(Cc1cccs1)c1nc2c(cnn2C(C)(C)C)c(=O)[nH]1 | -5.539% |
| CCc1noc(C(C)N2CCN(Cc3ncc(C(C)(C)C)o3)CC2)n1 (stereo not given) | -21.42% |
| Cc1cnc(NC(=O)NCCOc2ncccc2Cl)s1 | 12.43% |
| OC[C@@H]1CCCN1c1nccc(-c2c[nH]nc2-c2ccncc2)n1 | 132.9% |
| Cc1cc(C)n2c(CCCNS(=O)(=O)c3ccccc3)nnc2n1 | 105.2% |
| CCn1ccnc1C1CCN(Cc2c(F)cccc2F)CC1 | 1.845% |
| Cc1cnn(CC2CCCN2CC(=O)Nc2cc(C(C)C)no2)c1 (stereo not given) | 129.6% |
| O=C(CCc1cccnc1)Nc1ccc(OCC2CCOCC2)cc1 | -6.342% |
| Cc1ccc(-c2nc3c([nH]2)CCNC3C(=O)O)c2cccnc12 (stereo not given) | -6.719% |
| COc1ccc(-n2cnnc2SCC(C)(C)O)cn1 | -5.422% |
| CCc1nc(CN2CCN(C(C)c3nc(C4CC4)no3)CC2)no1 (stereo not given) | 112.7% |
| Cn1cc(CCNC(=O)NCc2nnc3n2CCC3)cn1 | -8.052% |
| O=C(CCOc1ccccc1Cl)N1CCN(c2cnccn2)CC1 | 81.46% |
| Cc1ncc2c(n1)CCN(Cc1ncc(C(C)(C)C)o1)C2 | 1.311% |
| CC(=O)N1CCCCC1c1cc(CO)[nH]n1 (stereo not given) | -3.311% |
| Cc1cc(S(=O)(=O)Nc2onc(C)c2C)sc1C | -16.29% |
| CSCCC1c2nc[nH]c2CCN1Cc1ccccc1C#N (stereo not given) | -9.025% |
| CC(C)c1nc(C2CCCN2C(=O)c2nccnc2N)no1 (stereo not given) | -0.7868% |
| COc1cc(CCO)c(OC)c2c1OCO2 | -4.361% |
| COc1ccc(CN2CC[C@@H]3[C@H]2CCC(=O)N3c2cnn(C)c2)cc1.O=C(O)C(F)(F)F | 83.34% |
| CCN1C(=O)CC(c2cnn(C)c2)C12CCN(C(=O)c1ccoc1)CC2 (stereo not given) | 0.4401% |
| O=C(c1ccncc1)N1CCn2c(nnc2-c2ccccc2)C1 | -8.4% |
| Cc1cccc(COc2ccc(C(C)N)cc2)c1.Cl (stereo not given) | 108.7% |
